{"source": "PubChem BioAssay", "key": {"[1]": {"assay": "SU-DIPG-VI glioma cell viability, MIPE4.0 library, CellTiter-Glo luminescence, qHTS (AID 1347066; cut-off not given, nearly all actives have AC50 up to about 30 µM;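 further: cells exposed to compound for 48 hours before readout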)", "conditions": "CellTiter-Glo ATP luminescence"}, "[2]": {"target": "Mitogen-activated protein kinase 7 (Homo sapiens) (UniProt Q13164)", "sequence (Q13164 whole entry, looked up, the tested form may be a part)": "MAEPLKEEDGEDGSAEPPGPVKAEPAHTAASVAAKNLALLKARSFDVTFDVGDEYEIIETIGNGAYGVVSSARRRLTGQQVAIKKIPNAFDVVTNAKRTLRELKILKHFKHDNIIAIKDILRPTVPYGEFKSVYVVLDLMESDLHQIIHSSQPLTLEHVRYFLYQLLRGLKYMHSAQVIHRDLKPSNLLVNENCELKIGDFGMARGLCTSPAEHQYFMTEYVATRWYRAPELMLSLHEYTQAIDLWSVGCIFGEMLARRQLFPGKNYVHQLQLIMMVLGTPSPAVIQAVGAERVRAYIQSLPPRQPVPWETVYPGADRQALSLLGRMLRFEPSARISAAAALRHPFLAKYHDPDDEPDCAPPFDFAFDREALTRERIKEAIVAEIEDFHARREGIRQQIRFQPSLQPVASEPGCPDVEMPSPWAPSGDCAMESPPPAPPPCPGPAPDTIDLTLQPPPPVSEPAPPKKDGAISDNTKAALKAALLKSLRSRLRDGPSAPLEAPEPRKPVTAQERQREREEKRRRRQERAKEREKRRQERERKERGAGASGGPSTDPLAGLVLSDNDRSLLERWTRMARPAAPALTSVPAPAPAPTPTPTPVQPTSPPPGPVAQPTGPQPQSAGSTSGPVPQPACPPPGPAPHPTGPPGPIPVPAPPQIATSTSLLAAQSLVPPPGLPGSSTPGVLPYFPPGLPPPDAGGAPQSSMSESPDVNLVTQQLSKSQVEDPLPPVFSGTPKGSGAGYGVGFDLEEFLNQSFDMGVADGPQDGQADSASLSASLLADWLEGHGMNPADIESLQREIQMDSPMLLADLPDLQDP", "assay": "ERK5 transactivation activators in reporter cells, primary screen, cell-based, HTS (AID 1508626;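 active means luciferase signal above three times the same-plate solvent-only control wells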;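 further: luciferase driven by Gal4-ERK5 fusion binding five Gal4 sites before minimal TATA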)", "conditions": "HeLa Gal4-ERK5 transactivation, 18 h, at 5 µM, stronger effect = higher value"}, "[3]": {"assay": "viability loss in pontine glioma line – cell-based, SU-DIPG-XXV, MIPE5.0, CellTiter-Glo, qHTS, dose response (AID 1347065; cut-off not given, nearly all actives have AC50 up to about 26 µM;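 further: cells exposed to compound for 48 hours before ATP readout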)", "conditions": "CellTiter-Glo ATP luminescence"}, "[4]": {"assay": "JHH-DIPG-1 glioma cell viability, MIPE5.0 library, CellTiter-Glo luminescence, qHTS (AID 1347067; cut-off not given, nearly all actives have AC50 up to about 26 µM;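 further: cells exposed to compound for 48 hours before readout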)", "conditions": "JHH-DIPG-1 glioma viability, CellTiter-Glo ATP luminescence"}, "[5]": {"assay": "SU-DIPG-XXV glioma cell viability, MIPE5.0 library, qHTS (AID 1347068; cut-off not given, nearly all actives have IC50 up to about 30 µM;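 on IC50: cells exposed to compound for 48 hours before viability readout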)"}, "[6]": {"test_system": "Aerobactin synthetase IucA (Klebsiella pneumoniae hvKP1)", "assay": "Biochemical IucA enzyme inhibition primary screen of the Spectrum library (AID 1346200);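 further: 100% = wells without compound and 0% = wells lacking enzyme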", "conditions": "malachite green pyrophosphate, A620, at 8 µM, stronger effect = lower value"}, "[7]": {"assay": "circadian clock period modulators, cell-based, LOPAC library, luminescence reporter (AID 2774);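 further: values are relative to mean of DMSO wells on each plate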", "conditions": "circadian reporter cells, at 7 µM, actives lie on both sides"}, "[8]": {"test_system": "Aerobactin synthetase IucA (Klebsiella pneumoniae, hypervirulent)", "assay": "IucA enzyme inhibition, biochemical, LOPAC library, absorbance readout (AID 1346212);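 further: 100% = no compound wells and 0% = no enzyme wells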", "conditions": "IucA enzyme assay, absorbance (OD) readout; stronger effect = lower value;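 tested at 8 µM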"}, "[9]": {"assay": "rescue of polyQ-huntingtin neuronal dysfunction in worms, whole organism, C. elegans mechanosensory neurons, N-terminal huntingtin (AID 1599)", "conditions": "touch response, stronger effect = higher value"}, "[10]": {"assay": "inhibitors of mitochondrial cytochrome c release, biochemical, purified mitochondria (AID 1603);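 further: mouse liver mitochondria challenged with calcium chloride; signal normalized to the plate average as 100%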", "conditions": "stronger effect = lower value"}, "[11]": {"assay": "inhibitors of polyQ protein aggregation (AID 1604)", "conditions": "polyglutamine-induced protein aggregation inhibition assay; stronger effect = higher value; tested at 2.5 µM"}, "[12]": {"assay": "enhancers of glutamate uptake in motor neurons, MN-1 cell line (AID 1612);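 further: tested at 1 µM final; 0% = mean of DMSO vehicle wells on each plate; positive means more glutamate uptake than control and negative means less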", "conditions": "MN-1 motor neuron cells, stronger effect = higher value"}, "[13]": {"assay": "suppressors of polyglutamine aggregation in yeast, 75Q-TubH (AID 1616)", "conditions": "S. cerevisiae 75Q-TubH polyglutamine aggregation suppression; stronger effect = higher value"}, "[14]": {"assay": "growth inhibition of DIPG glioma cells, dose response, cell-based, SU-DIPG-XVII, MIPE5.0, CellTiter-Glo, qHTS (AID 1347060; cut-off not given, nearly all actives have AC50 up to about 26 µM;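 on AC50: cells exposed to compound for 48 hours before viability readout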)", "conditions": "SU-DIPG-XVII viability, CellTiter-Glo ATP luminescence"}, "[15]": {"assay": "inhibitors of Cryptococcus chitosan production, flow cytometry, Cibacron Brilliant Red staining (AID 1347148);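 further: compound exposure lasted three days at 37 degrees C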", "conditions": "Cryptococcus neoformans chitosan, stronger effect = lower value; at 10 µM unless noted"}, "[16]": {"assay": "reducers of polyQ inclusions in PC12 cells, cell-based, NGF-treated PC12, GFPQ80 (AID 1614);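 further: lower means fewer inclusions and 0 means no inclusions at all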", "conditions": "PC12 NGF-treated GFP-polyQ80 inclusion reduction"}, "[17]": {"assay": "growth inhibition of DIPG glioma cells, dose response, cell-based, SU-DIPG-XIII, MIPE5.0, CellTiter-Glo, qHTS (AID 1347064; cut-off not given, nearly all actives have AC50 up to about 23 µM)", "conditions": "SU-DIPG-XIII viability, CellTiter-Glo ATP luminescence"}, "[18]": {"target": "ATP-dependent translocase ABCB1 (Homo sapiens) (UniProt P08183)", "sequence (P08183 whole entry, looked up)": "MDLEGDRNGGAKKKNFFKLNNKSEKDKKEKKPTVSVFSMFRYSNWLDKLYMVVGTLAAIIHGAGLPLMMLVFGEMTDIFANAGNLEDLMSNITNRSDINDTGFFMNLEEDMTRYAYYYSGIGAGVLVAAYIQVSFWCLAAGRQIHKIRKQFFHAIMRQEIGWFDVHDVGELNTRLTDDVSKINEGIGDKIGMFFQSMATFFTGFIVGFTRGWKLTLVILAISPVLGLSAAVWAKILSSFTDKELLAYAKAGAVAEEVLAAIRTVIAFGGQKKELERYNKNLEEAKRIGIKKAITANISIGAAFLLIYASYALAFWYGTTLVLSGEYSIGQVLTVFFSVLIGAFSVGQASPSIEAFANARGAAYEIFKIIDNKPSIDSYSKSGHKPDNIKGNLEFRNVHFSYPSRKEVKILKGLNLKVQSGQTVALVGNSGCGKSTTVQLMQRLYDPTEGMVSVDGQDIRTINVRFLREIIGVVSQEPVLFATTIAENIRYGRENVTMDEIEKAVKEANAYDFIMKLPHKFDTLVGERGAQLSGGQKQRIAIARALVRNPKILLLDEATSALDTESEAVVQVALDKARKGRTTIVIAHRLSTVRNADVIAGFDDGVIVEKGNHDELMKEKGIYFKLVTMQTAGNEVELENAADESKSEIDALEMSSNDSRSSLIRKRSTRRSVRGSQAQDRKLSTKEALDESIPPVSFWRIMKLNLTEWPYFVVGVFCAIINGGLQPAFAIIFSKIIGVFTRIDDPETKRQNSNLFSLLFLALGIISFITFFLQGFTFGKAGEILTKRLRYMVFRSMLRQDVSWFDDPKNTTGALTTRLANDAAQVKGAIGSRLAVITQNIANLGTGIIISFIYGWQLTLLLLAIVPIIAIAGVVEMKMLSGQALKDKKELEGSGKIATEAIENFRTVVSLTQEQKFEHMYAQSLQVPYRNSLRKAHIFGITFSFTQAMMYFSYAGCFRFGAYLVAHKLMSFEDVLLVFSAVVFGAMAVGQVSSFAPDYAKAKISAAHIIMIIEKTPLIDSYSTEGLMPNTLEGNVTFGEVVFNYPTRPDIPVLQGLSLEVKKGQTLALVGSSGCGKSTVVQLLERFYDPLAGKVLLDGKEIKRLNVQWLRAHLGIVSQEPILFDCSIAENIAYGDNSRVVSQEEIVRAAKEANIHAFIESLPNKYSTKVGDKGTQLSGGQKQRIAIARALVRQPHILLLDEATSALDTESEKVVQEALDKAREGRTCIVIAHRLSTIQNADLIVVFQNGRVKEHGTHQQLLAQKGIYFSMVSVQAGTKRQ", "assay": "MDR1 (ABCB1) efflux transporter inhibition, cell-based (AID 377; in the data active means fluorescence slope change above about 50%)", "conditions": "MDR1-expressing cells, fluorescent substrate accumulation slope; stronger effect = higher value; concentration not given here"}, "[19]": {"assay": "hESC survival regulators, cell-based (AID 493140);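 further: cells exposed to compounds for four days before counting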", "conditions": "human embryonic stem cell survival screen; stronger effect = higher value"}}, "note": "Results filed as inconclusive are left out. For part of these data: Potency and affinity values are given separately. Active and inactive are the calls of the source. Unless noted, how the calls were made is not given here."}
{"compound": "CCOC(=O)c1cncn1[C@H](C)c1ccccc1", "values": [{"measurement": "outcome", "setting": "[1]", "value": "inactive"}, {"measurement": "luciferase signal", "setting": "[2]", "value": "52 AU (inactive)"}]}
{"compound": "CC(O)(CS(=O)(=O)c1ccc(F)cc1)C(=O)Nc1ccc(C#N)c(C(F)(F)F)c1", "note": "(stereo not drawn)", "values": [{"measurement": "outcome", "setting": "[3]", "value": "inactive"}, {"measurement": "outcome", "setting": "[4]", "value": "inactive"}, {"measurement": "outcome", "setting": "[5]", "value": "inactive"}]}
{"compound": "Cc1ccc(-c2nc3ccc(C)cn3c2CC(=O)N(C)C)cc1", "values": [{"measurement": "activity remaining", "setting": "[6]", "value": "101% (inactive)"}, {"measurement": "luciferase signal", "setting": "[2]", "value": "44 AU (inactive)"}]}
{"compound": "COC(=O)N1CCN(C(=O)Cc2ccc(Cl)c(Cl)c2)C(CN2CCCC2)C1", "note": "(stereo not drawn)", "values": [{"measurement": "period change", "setting": "[7]", "value": "-0.045 h (inactive)"}, {"measurement": "remaining activity", "setting": "[8]", "value": "101% (inactive)"}]}
{"compound": "C[N+]1(C)CCN(c2ccccc2)CC1", "values": [{"measurement": "period change", "setting": "[7]", "value": "-0.125 h (inactive)"}, {"measurement": "remaining activity", "setting": "[8]", "value": "113% (inactive)"}]}
{"compound": "O=C1Nc2ccc(Cl)cc2C(c2ccccc2Cl)=NC1O", "note": "(stereo not drawn)", "values": [{"measurement": "rescue above control", "setting": "[9]", "value": -10.3}, {"measurement": "cytochrome c release ratio", "setting": "[10]", "value": 1.2}, {"measurement": "inhibition of aggregation", "setting": "[11]", "value": 21.1, "unit": "%"}, {"measurement": "glutamate uptake change", "setting": "[12]", "value": -7.53, "unit": "%"}, {"measurement": "aggregation suppression score", "setting": "[13]", "value": 0.626}]}
{"compound": "CC(C)[C@]12O[C@H]1[C@@H]1O[C@]13[C@]1(O[C@H]1C[C@H]1C4=C(CC[C@@]13C)C(=O)OC4)[C@@H]2O", "values": [{"measurement": "AC50", "setting": "[14]", "value": "186 nM (active)"}, {"measurement": "AC50", "setting": "[3]", "value": "209 nM (active)"}, {"measurement": "AC50", "setting": "[4]", "value": "83.3 nM (active)"}, {"measurement": "IC50", "setting": "[5]", "value": "186 nM (active)"}, {"measurement": "fold fluorescence", "setting": "[15]", "value": "4.23 [at 138.7 µM] (inactive)"}]}
{"compound": "CN=C1CN(O)C(c2ccccc2)=c2cc(Cl)ccc2=N1", "values": [{"measurement": "rescue above control", "setting": "[9]", "value": -9.17}, {"measurement": "cytochrome c release ratio", "setting": "[10]", "value": 1.33}, {"measurement": "inhibition of aggregation", "setting": "[11]", "value": 32, "unit": "%"}, {"measurement": "glutamate uptake change", "setting": "[12]", "value": -4.65, "unit": "%"}, {"measurement": "inclusion score", "setting": "[16]", "value": 2}, {"measurement": "aggregation suppression score", "setting": "[13]", "value": 1.55}]}
{"compound": "CC[C@@H]1/C=C/C=C/C[C@H](C)[C@@H](O)[C@](C)(O)C(=O)[C@H](C)[C@@H](O)[C@H](C)C(=O)[C@H](C)[C@@H](O)[C@H](C)/C=C/C(=O)O[C@H]2[C@@H](C)[C@@H](CC1)O[C@@]1(CC[C@@H](C)[C@@H](C[C@H](C)O)O1)[C@@H]2C", "values": [{"measurement": "rescue above control", "setting": "[9]", "value": -7.82}, {"measurement": "cytochrome c release ratio", "setting": "[10]", "value": 1.21}, {"measurement": "inhibition of aggregation", "setting": "[11]", "value": -10.6, "unit": "%"}, {"measurement": "glutamate uptake change", "setting": "[12]", "value": 5.74, "unit": "%"}, {"measurement": "aggregation suppression score", "setting": "[13]", "value": 0.0317}, {"measurement": "fold fluorescence", "setting": "[15]", "value": "5.62 [at 63.2 µM] (inactive)"}]}
{"compound": "C[C@]12CCC(=O)C=C1CC[C@@H]1[C@@H]2CC[C@@]2(C)[C@H]1CC[C@]2(C)O", "values": [{"measurement": "outcome", "setting": "[1]", "value": "inactive"}]}
{"compound": "Oc1cc2c(cc1O)[C@H]1c3ccccc3CN[C@@H]1CC2", "values": [{"measurement": "period change", "setting": "[7]", "value": "-0.1 h (inactive)"}]}
{"compound": "CC[C@@H](C(N)=O)N1CCCC1=O", "values": [{"measurement": "outcome", "setting": "[14]", "value": "inactive"}, {"measurement": "outcome", "setting": "[17]", "value": "inactive"}, {"measurement": "outcome", "setting": "[1]", "value": "inactive"}, {"measurement": "outcome", "setting": "[5]", "value": "inactive"}]}
{"compound": "COc1ccc2c(c1)C13CCCC[C@@H]1C(C2)N(C)CC3", "note": "(stereo partly drawn)", "values": [{"measurement": "fluorescence slope change", "setting": "[18]", "value": "14.1% (inactive)"}, {"measurement": "survival", "setting": "[19]", "value": "5.75 (inactive)"}, {"measurement": "remaining activity", "setting": "[8]", "value": "108% (inactive)"}]}
{"compound": "CN1C(=O)CN=C(c2ccccc2)c2cc(Cl)ccc21", "values": [{"measurement": "rescue above control", "setting": "[9]", "value": 0.67}, {"measurement": "cytochrome c release ratio", "setting": "[10]", "value": 0.88}, {"measurement": "inhibition of aggregation", "setting": "[11]", "value": 26.5, "unit": "%"}, {"measurement": "glutamate uptake change", "setting": "[12]", "value": -26.8, "unit": "%"}, {"measurement": "inclusion score", "setting": "[16]", "value": 2}, {"measurement": "aggregation suppression score", "setting": "[13]", "value": 0.718}]}
